Experiments:
Experiment in all cases: PBM; 200 nM protein, PBS
Conditions in all cases: dsDNA, one strand shown
HESX1 [1] = target: HESX1 (Homo sapiens, UniProt Q9UBX0 95-180, R165K)
HESX1 [2] = target: HESX1 (Homo sapiens, UniProt Q9UBX0 95-180)
PROP1 [3] = target: PROP1 (Homo sapiens, UniProt O75360 56-141)
HESX1 [4] = target: HESX1 (Homo sapiens, UniProt Q9UBX0 95-180, R109Q)
PROP1 [5] = target: PROP1 (Homo sapiens, UniProt O75360 56-141, R99H)
HESX1 [6] = target: HESX1 (Homo sapiens, UniProt Q9UBX0 95-180, P111T)
Chain of HESX1 (Homo sapiens, UniProt Q9UBX0 95-180, P111T) (Q9UBX0 95-180 P111T): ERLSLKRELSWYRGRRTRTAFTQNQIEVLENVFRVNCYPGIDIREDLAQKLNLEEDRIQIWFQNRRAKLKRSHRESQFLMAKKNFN

PROP1 [7] = target: PROP1 (Homo sapiens, UniProt O75360 56-141, F88S)
Chain of PROP1 (Homo sapiens, UniProt O75360 56-141, F88S) (O75360 56-141 F88S): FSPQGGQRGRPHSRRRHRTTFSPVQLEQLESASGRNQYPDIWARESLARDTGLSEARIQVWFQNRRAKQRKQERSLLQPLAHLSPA

HESX1 [8] = target: HESX1 (Homo sapiens, UniProt Q9UBX0 95-180, F115L)
Chain of HESX1 (Homo sapiens, UniProt Q9UBX0 95-180, F115L) (Q9UBX0 95-180 F115L): as the sequence (Q9UBX0 95-180 P111T) above, with T17P, F21L counted along it

ALX3 [9] = target: ALX3 (Homo sapiens, UniProt O95076 139-225, N203Q)
Chain of ALX3 (Homo sapiens, UniProt O95076 139-225, N203Q) (O95076 139-225 N203Q): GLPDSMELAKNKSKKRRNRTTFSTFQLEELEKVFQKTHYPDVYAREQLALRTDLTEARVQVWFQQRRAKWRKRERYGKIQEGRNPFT

ALX3 [10] = target: ALX3 (Homo sapiens, UniProt O95076 139-225)
Chain of ALX3 (Homo sapiens, UniProt O95076 139-225) (O95076 139-225): as the sequence (O95076 139-225 N203Q) above, with Q65N counted along it

ALX3 [11] = target: ALX3 (Homo sapiens, UniProt O95076 139-225, L168Q)
Chain of ALX3 (Homo sapiens, UniProt O95076 139-225, L168Q) (O95076 139-225 L168Q): as the sequence (O95076 139-225 N203Q) above, with L30Q, Q65N counted along it

ALX3 [12] = target: ALX3 (Homo sapiens, UniProt O95076 139-225, L168V)
Chain of ALX3 (Homo sapiens, UniProt O95076 139-225, L168V) (O95076 139-225 L168V): as the sequence (O95076 139-225 N203Q) above, with L30V, Q65N counted along it

ALX3 [13] = target: ALX3 (Homo sapiens, UniProt O95076 139-225, N203S)
Chain of ALX3 (Homo sapiens, UniProt O95076 139-225, N203S) (O95076 139-225 N203S): as the sequence (O95076 139-225 N203Q) above, with Q65S counted along it

Chain of PROP1 (Homo sapiens, UniProt O75360 56-141, R99H) (O75360 56-141 R99H): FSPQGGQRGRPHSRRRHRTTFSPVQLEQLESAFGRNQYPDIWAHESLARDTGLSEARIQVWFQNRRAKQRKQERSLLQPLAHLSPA
Chain of HESX1 (Homo sapiens, UniProt Q9UBX0 95-180, R165K) (Q9UBX0 95-180 R165K): as the sequence (Q9UBX0 95-180 P111T) above, with T17P, R71K counted along it
Chain of HESX1 (Homo sapiens, UniProt Q9UBX0 95-180, R109Q) (Q9UBX0 95-180 R109Q): as the sequence (Q9UBX0 95-180 P111T) above, with R15Q, T17P counted along it
Chain of HESX1 (Homo sapiens, UniProt Q9UBX0 95-180) (Q9UBX0 95-180): as the sequence (Q9UBX0 95-180 P111T) above, with T17P counted along it
Chain of PROP1 (Homo sapiens, UniProt O75360 56-141) (O75360 56-141): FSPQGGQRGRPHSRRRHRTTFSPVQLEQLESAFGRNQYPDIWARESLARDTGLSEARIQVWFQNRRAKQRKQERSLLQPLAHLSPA

Sequence | binding signal (HESX1 [1]) | binding signal (HESX1 [2]) | binding signal (PROP1 [3]) | binding signal (HESX1 [4]) | binding signal (PROP1 [5]) | binding signal (HESX1 [6]) | binding signal (PROP1 [7]) | binding signal (HESX1 [8]) | binding signal (ALX3 [9]) | binding signal (ALX3 [10]) | binding signal (ALX3 [11]) | binding signal (ALX3 [12]) | binding signal (ALX3 [13])
CCGGCCGA | 6.49 upbm affinity estimate (log intensity, higher = more binding, comparable within an allelic series) | 6.45 upbm affinity estimate (log intensity, higher = more binding, comparable within an allelic series) | 6.73 upbm affinity estimate (log intensity, higher = more binding, comparable within an allelic series) | 6.51 upbm affinity estimate (log intensity, higher = more binding, comparable within an allelic series) | 6.72 upbm affinity estimate (log intensity, higher = more binding, comparable within an allelic series) | 6.49 upbm affinity estimate (log intensity, higher = more binding, comparable within an allelic series) | 6.59 upbm affinity estimate (log intensity, higher = more binding, comparable within an allelic series) | 6.54 upbm affinity estimate (log intensity, higher = more binding, comparable within an allelic series) |  |  |  |  | 
CACCCCCC | 6.39 upbm affinity estimate (log intensity, higher = more binding, comparable within an allelic series) | 6.4 upbm affinity estimate (log intensity, higher = more binding, comparable within an allelic series) | 6.46 upbm affinity estimate (log intensity, higher = more binding, comparable within an allelic series) | 6.54 upbm affinity estimate (log intensity, higher = more binding, comparable within an allelic series) | 6.42 upbm affinity estimate (log intensity, higher = more binding, comparable within an allelic series) | 6.38 upbm affinity estimate (log intensity, higher = more binding, comparable within an allelic series) | 6 upbm affinity estimate (log intensity, higher = more binding, comparable within an allelic series) | 6.45 upbm affinity estimate (log intensity, higher = more binding, comparable within an allelic series) | 7.67 upbm affinity estimate (log intensity, higher = more binding, comparable within an allelic series) | 7.7 upbm affinity estimate (log intensity, higher = more binding, comparable within an allelic series) | 7.45 upbm affinity estimate (log intensity, higher = more binding, comparable within an allelic series) | 7.59 upbm affinity estimate (log intensity, higher = more binding, comparable within an allelic series) | 7.71 upbm affinity estimate (log intensity, higher = more binding, comparable within an allelic series)
AGCCTCGC | 6.43 upbm affinity estimate (log intensity, higher = more binding, comparable within an allelic series) | 6.5 upbm affinity estimate (log intensity, higher = more binding, comparable within an allelic series) |  | 6.45 upbm affinity estimate (log intensity, higher = more binding, comparable within an allelic series) |  | 6.49 upbm affinity estimate (log intensity, higher = more binding, comparable within an allelic series) |  | 6.46 upbm affinity estimate (log intensity, higher = more binding, comparable within an allelic series) |  |  |  |  | 
CACGGCTC | 6.57 upbm affinity estimate (log intensity, higher = more binding, comparable within an allelic series) | 6.56 upbm affinity estimate (log intensity, higher = more binding, comparable within an allelic series) |  | 6.55 upbm affinity estimate (log intensity, higher = more binding, comparable within an allelic series) |  | 6.58 upbm affinity estimate (log intensity, higher = more binding, comparable within an allelic series) |  | 6.53 upbm affinity estimate (log intensity, higher = more binding, comparable within an allelic series) |  |  |  |  | 
AGCTTGCG | 6.46 upbm affinity estimate (log intensity, higher = more binding, comparable within an allelic series) | 6.4 upbm affinity estimate (log intensity, higher = more binding, comparable within an allelic series) |  | 6.39 upbm affinity estimate (log intensity, higher = more binding, comparable within an allelic series) |  | 6.32 upbm affinity estimate (log intensity, higher = more binding, comparable within an allelic series) |  | 6.52 upbm affinity estimate (log intensity, higher = more binding, comparable within an allelic series) |  |  |  |  | 
AGACGCTC | 6.35 upbm affinity estimate (log intensity, higher = more binding, comparable within an allelic series) | 6.34 upbm affinity estimate (log intensity, higher = more binding, comparable within an allelic series) |  | 6.5 upbm affinity estimate (log intensity, higher = more binding, comparable within an allelic series) |  | 6.36 upbm affinity estimate (log intensity, higher = more binding, comparable within an allelic series) |  | 6.54 upbm affinity estimate (log intensity, higher = more binding, comparable within an allelic series) |  |  |  |  | 
GAAGGAGC | 6.42 upbm affinity estimate (log intensity, higher = more binding, comparable within an allelic series) | 6.37 upbm affinity estimate (log intensity, higher = more binding, comparable within an allelic series) | 6.66 upbm affinity estimate (log intensity, higher = more binding, comparable within an allelic series) | 6.46 upbm affinity estimate (log intensity, higher = more binding, comparable within an allelic series) | 6.54 upbm affinity estimate (log intensity, higher = more binding, comparable within an allelic series) | 6.42 upbm affinity estimate (log intensity, higher = more binding, comparable within an allelic series) | 6.62 upbm affinity estimate (log intensity, higher = more binding, comparable within an allelic series) | 6.55 upbm affinity estimate (log intensity, higher = more binding, comparable within an allelic series) |  |  |  |  | 
AGTTCAGC | 6.57 upbm affinity estimate (log intensity, higher = more binding, comparable within an allelic series) | 6.45 upbm affinity estimate (log intensity, higher = more binding, comparable within an allelic series) |  | 6.48 upbm affinity estimate (log intensity, higher = more binding, comparable within an allelic series) |  | 6.48 upbm affinity estimate (log intensity, higher = more binding, comparable within an allelic series) |  | 6.59 upbm affinity estimate (log intensity, higher = more binding, comparable within an allelic series) |  |  |  |  | 

Source: publication PMC11006913
